# Assay results: PubChem BioAssay (Tox21)
# Records with an inconclusive call do not appear. Values without a mark were called inactive. The source made the active and inactive calls. Calls come from the whole dose curve; as a rule, active = well fitted cell-killing curve with a large enough effect in the repeat runs; inconclusive = weak or mixed curves, or effect the other way; inactive = no such curve, though single readings can be large or run the other way.
# Experiment: qHTS assay to identify small molecule antagonists of the vitamin D receptor (VDR) signaling pathway - cell viability counter screen (AID 743225); note: nearly all actives have a fitted effect of over 50% in size
# Conditions: VDR-bla HEK293T viability, CellTiter-Glo luminescence, 16 h; series mostly up to 61 µM; viability change, negative = cytotoxic: at the top concentration
# From the text: U.S. Tox21 Program National Center for Advancing Translational Sciences [NCATS] NIH Chemical Genomics Center [NCGC] U.S. Environmental Protection Agency [EPA] National Institutes of Environmental Health Sciences [NIEHS] National Toxicology Program [NTP] U.S. Food and Drug Administration [FDA] Tox21 Assay Overview: The vitamin D receptor (VDR), a member of nuclear hormone receptor superfamily, plays a critical role in calcium homeostasis and bone metabolism. It is also involved in cell differentiation and growth, and thrombogenicity. To identify the compounds that inhibit VDR signaling, the VDR-UAS-bla HEK 293T cell line (Invitrogen, Carlsbad, CA, USA) containing a beta-lactamase reporter gene under the control of an upstream activator sequence (UAS) was used to screen the Tox21 10K compound library. The cytotoxicity of the Tox21 compound library against the VDR-bla cell line was tested in parallel by measuring the cell viability using CellTiter-Glo assay (Promega, Madison, WI) in the same wells.
# Tox21 Assay Protocol Summary: VDR-bla cells were dispensed at 2,000 cells/5 uL of assay medium per well into black wall/clear-bottom 1536-well plates using a Multidrop Combi (Thermo Fisher Scientific, Waltham, MA) dispenser. After the assay plates were incubated at a 37C and 5% CO2 for 4 h, 23 nL of compounds dissolved in DMSO, positive controls or DMSO only was transferred to the assay plate by a Pintool station (Kalypsys, San Diego, CA), followed by addition of 1 uL of 1-alpha, 25-Dihydroxy Vitamin D3 (3 nM, final concentration in the wells) using a Bioraptr Flying Reagent Dispenser (FRD) workstation (Beckman Coulter, Indianapolis, IN). The plates were incubated at 37C and 5% CO2 for 16 h, and then 1 uL of LiveBLAzerTM B/G FRET substrate was added using a Bioraptr FRD. The plates were incubated at room temperature for 2 h and fluorescence intensity was measured by an Envision plate reader (PerkinElmer, Shelton, CT). For cell viability readout that measures cytotoxicity, 3 ul/well of CellTiter-Glo reagent was added into the assay plates using a Bioraptr FRD. After 30 min incubation at room temperature, the luminescence intensity in the plates was measured using a ViewLux plate reader (PerkinElmer).
# % is set by controls: 0 for no effect and ±100 for the full control effect.
SMILES,outcome,"viability change, negative = cytotoxic"
CC(=O)Nc1cccc(O)c1,inactive,–
CCCCCCCCCCCCS,–,1.66%
C=C(C)C(=O)OCCOCCOCCOC(=O)C(=C)C,inactive,–
CCC(O)OCCCOC (stereo not given),inactive,–
Nc1ccccc1[N+](=O)[O-],inactive,–
COc1ccc(NC(C)=O)cc1N,inactive,–
CCCCN(CCCC)CCCC,inactive,–
O=C(CC(C(=O)OC1CCCCC1)S(=O)(=O)O)OC1CCCCC1 (stereo not given),inactive,–
CCC(O)OC(O)CC (stereo not given),inactive,–
COS(C)(=O)=O,inactive,–
CC(C)(C)[C@@H](O)[C@@H](Cc1ccc(Cl)cc1)n1cncn1,inactive,–
C#C[C@]1(O)CC[C@H]2[C@@H]3CCC4=CC(=O)CC[C@@H]4[C@H]3CC[C@@]21C,inactive,–
C=CCNC(N)=S,inactive,–
COc1ccc(Nc2ccccc2)c(C)c1,inactive,–
Oc1cccc2ccccc12,–,-1.61%
Cc1ccc(N(C)C)cc1,inactive,–
NNc1nncc2ccccc12,inactive,–
CCCC(C)=O,inactive,–
CCCCCCCCCCCCCCO,inactive,–
Cc1cnc(C(=O)NCCc2ccc(S(=O)(=O)NC(=O)NC3CCCCC3)cc2)cn1,inactive,–

SMILES,outcome,"viability change, negative = cytotoxic"
CC(=O)CC(=O)Nc1ccccc1,inactive,–
Cc1cccc(O)c1,–,-1.28% [at 78.8 µM]
O=C(OCCOCCOC(=O)c1ccccc1)c1ccccc1,inactive,–
CC1=CC(=O)NS(=O)(=O)O1,inactive,–
CCCCCC/C(C=O)=C\c1ccccc1,–,11.3%
O=C(O)c1ccc(C(=O)O)cc1,inactive,–
OCc1cccnc1,inactive,–
CCCCCCCCCCCCCCCO,inactive,–
CC1=C(C)S(=O)(=O)CCS1(=O)=O,inactive,–
O=C1CCC(N2C(=O)c3ccccc3C2=O)C(=O)N1 (stereo not given),inactive,–
O=C(O)CCCC[C@@H]1SC[C@@H]2NC(=O)N[C@@H]21,inactive,–
CC1=CCC2CC1C2(C)C (stereo not given),–,-0.316%
C=CCOC(=O)c1ccccc1C(=O)OCC=C,inactive,–
CCCCC(CC)COC(=O)C(C#N)=C(c1ccccc1)c1ccccc1 (stereo not given),inactive,–
CN(C)CCCN,inactive,–
CCCCCCCCCCCCOCCO,inactive,–
CC1CCC(C(C)C)C(O)C1 (stereo not given),inactive,–
CCCCC(CC)COC(=O)CS (stereo not given),inactive,–
Cc1ccc(S(N)(=O)=O)cc1,–,8.46%
CC(=O)Nc1ccccc1,inactive,–
